# The list is not random: actives were taken first. Their share in the collection is about 3.5%.
# FBW7 activator = FBW7 E3 ligase activators, primary screen, biochemical, AlphaScreen, human. F-box/WD repeat-containing protein 7 (Homo sapiens), Q969H0. AlphaScreen FBW7–phospho-cyclin E peptide binding, activator screen. normalized activity (activation), % at 26.1 µM. hit rate 0.13% among 650,000; in the data active = normalized activity above about 1.9%;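 also: purified mutant Fbw7 with reduced substrate affinity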
# GPR151 ag = activators of human GPR151, primary screen, cell-based, PathHunter beta-arrestin, luminescence. AID 1508602, 2020. hit rate 1% among 650,000. activation, % at 11.2 µM. PathHunter beta-arrestin GPR151 cells; in the data active = activation above about 4.9%
# MITF primary = MITF inhibitors, primary screen, biochemical, AlphaScreen, human; Microphthalmia-associated transcription factor (Homo sapiens), O75030; AlphaScreen MITF homodimerization, bead proximity signal; inhibition, % at 2.6 µM; hit rate 0.91% among 650,000; AID 1259374, 2018; in the data active = inhibition above about 50%
# Target sequence (O75030 whole entry, looked up): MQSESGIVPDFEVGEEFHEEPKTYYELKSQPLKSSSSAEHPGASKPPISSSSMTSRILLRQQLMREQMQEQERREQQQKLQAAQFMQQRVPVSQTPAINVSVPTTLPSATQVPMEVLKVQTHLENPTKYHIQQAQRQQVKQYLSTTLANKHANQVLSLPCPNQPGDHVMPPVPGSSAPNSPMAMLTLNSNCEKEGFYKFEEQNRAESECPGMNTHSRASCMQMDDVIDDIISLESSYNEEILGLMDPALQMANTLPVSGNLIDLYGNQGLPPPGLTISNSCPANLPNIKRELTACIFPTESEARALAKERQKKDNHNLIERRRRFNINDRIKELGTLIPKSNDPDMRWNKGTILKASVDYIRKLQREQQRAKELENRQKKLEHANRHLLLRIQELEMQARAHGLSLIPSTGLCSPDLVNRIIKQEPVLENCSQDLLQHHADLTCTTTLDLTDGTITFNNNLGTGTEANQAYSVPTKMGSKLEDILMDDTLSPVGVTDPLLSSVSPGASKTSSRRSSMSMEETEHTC
# TEAD-YAP inh = TEAD-YAP interaction inhibition, primary screen, TEAD-YAP interaction inhibitor project, luminescence, HEK-TIYL cells | inhibition, % at 9.12 µM | AID 1259422, 2018 | TEAD-Gal4/YAP UAS-luciferase luminescence | hit rate 1.4% among 640,000; in the data active = inhibition above about 32%
# A number is an active result; 0 = inactive.
SMILES,FBW7 activator,GPR151 ag,MITF primary,TEAD-YAP inh
O=C(CN1C(=O)[C@H]2CCCN2C(=O)c2ccccc21)N1CCCCCC1,0,0,0,0
O=C(Nc1nc(-c2cccs2)cs1)c1ccncc1,0,0,0,35.3
COc1ccc(Nc2ccnc3c(-c4cccc(CO)c4)cnn23)cn1,0,0,0,98
O=C(O)CCc1ccc(-c2cnn3c(N4CCC(O)CC4)ccnc23)cc1,0,0,0,37
COc1ccc(C(=O)Nn2c(SCC(=O)c3ccc(Cl)cc3)nc3ccccc3c2=O)cc1,0,0,0,77
COc1cccc(NS(=O)(=O)c2ccc3c4c2CC(=O)N4CC(C)S3)c1 (stereo unspecified),0,0,0,40
Cc1sc(NC(=O)CN(C(=O)c2ccc(Cl)cc2)C2CCCC2)c(C(N)=O)c1C,0,0,0,0
CCOc1cc(/C=C2\SC(=S)N(C(C)C)C2=O)ccc1O,0,0,0,0
CC(C)OC1(C(F)(F)F)NC(=O)N(c2cccc(C(F)(F)F)c2)C1=O (stereo unspecified),0,0,0,0
CN1CCN(c2ncn(-c3ccc(Nc4nccc(-c5cc(F)cc(N6CCOCC6)c5)n4)cc3)n2)CC1,0,0,0,56.4
CCC(=O)Nc1nc2nc(C(C)(C)C)cc(=O)n2[nH]1,0,0,0,0
CC(C)S(=O)(=O)Nc1ccccc1,0,0,0,0
O=C(c1cnn(-c2ccccc2)n1)N1CCN(Cc2csc(-c3ccccc3)n2)CC1,0,0,0,0
C/C(=N\Nc1ccc(C(=O)O)cc1)c1cccc(Br)c1,0,0,0,0
c1cncc(-c2ncc(-c3ccncn3)c(-c3ccncc3)n2)c1,0,0,0,0
CCOC(=O)N1CCC(N(CCN(C)C)C(=S)Nc2cccc(CC)c2)CC1,0,0,0,0
CC(C)c1ccc(-c2c(C#N)c(N)nc3sc(C(=O)Nc4ccc(Cl)cc4)c(N)c23)cc1,0,0,0,0
Cn1c(=O)c([N+](=O)[O-])c(NCCN2CCOCC2)c2ccccc21,0,0,0,0
CCN(CC)C(=O)C1CCCN(c2nc3ncnc(Nc4ccc(N5CCOCC5)cc4)c3[nH]2)C1 (stereo unspecified),0,0,0,43.8
CC(C)n1cnc2c(NCc3nc4ccccc4[nH]3)nc(Nc3ccncc3)nc21,0,0,0,90
COc1ccc(-c2cnn3c(N4CCCCC4CCO)ccnc23)cc1OC (stereo unspecified),0,0,0,37.6
COCCNC(=O)c1ccc2c(c1)N=C(C)c1c(C)ccc(C)c1S2,0,0,0,74
C/C(=N/NC(=O)c1ccccn1)c1cccs1,0,0,0,66
COc1cc(C2C(C(=O)OCc3ccccc3)=C(C)NC3=C2C(=O)CCC3)ccc1OCc1ccccc1 (stereo unspecified),0,0,0,0
COc1cc(/C=C2/C(=N)N3N=C(C(C)C)SC3=NC2=O)cc(Cl)c1OCCOc1ccccc1,0,0,0,0
SMILES,FBW7 activator,GPR151 ag,MITF primary,TEAD-YAP inh
NNC(=O)CNc1c(-c2ccsc2)nc2ccccn12,0,0,0,52.0
Cc1ccc(N=Cc2sc3ccccc3c2O)cc1C,0,0,0,74
Cc1cc(C)c(OCCOCCNC(C)C)c(C)c1,0,0,0,0
c1ccc(N2CCN(Cc3cccc4ccccc34)CC2)nc1,0,0,0,0
Cc1ccc(CSc2nc3ccccc3c(=O)n2CC2CCCO2)cc1 (stereo unspecified),0,0,0,0
Cc1cc(Nc2ccc(Br)cc2)nc(-n2nc(C)cc2C)n1,0,0,0,64.1
COc1cccc(OC)c1C(=O)Nc1nc2ccc3sc(C)nc3c2s1,0,0,0,0
COCc1c(C(=O)N/N=C/c2ccccc2Cl)nnn1-c1nonc1N,0,0,0,0
COc1ccc(C2CC(=O)N3CN(C)CSC3=C2C#N)cc1 (stereo unspecified),0,0,0,0
O=C1CCCN1CCCNc1ncnc2nc(Nc3ccc4ncccc4c3)[nH]c12,0,0,0,0
Cc1ccc(C(=O)NN2C(=O)C3C4C=CC(C5CC45)C3C2=O)cc1 (stereo unspecified),0,0,0,0
COc1c(O)ccc(/C=N/NC(=O)COc2ccccc2C)c1[N+](=O)[O-],0,0,0,0
COc1ccc(O)c(C2NN=C(c3ccccc3)S2)c1 (stereo unspecified),0,0,0,42
COc1ccc(N=C2SC(C(=O)N3CCN(c4ccccc4)CC3)CC(=O)N2C)cc1 (stereo unspecified),0,0,0,0
COc1ccc(CCNc2nc(Nc3ccncc3)nc3c2ncn3-c2ccsc2)cc1,0,0,0,42
Cc1cc(C(=O)N/N=C/c2cc([N+](=O)[O-])ccc2O)n[nH]1,0,0,58.6,0
CCCOc1ccc(/C(O)=C2\C(=O)C(=O)N(CCCN3CCOCC3)C2c2ccc(OC)c(OC)c2)c(C)c1 (stereo unspecified),0,0,0,0
CCOc1ccc(N(C(C)C(=O)Nc2cc(C)ccc2OC)S(C)(=O)=O)cc1 (stereo unspecified),0,0,0,46.6
CCCN(S(=O)(=O)c1ccc(OCC)cc1)S(=O)(=O)c1cccs1,0,0,0,0
O=C(Cn1cnc([N+](=O)[O-])c1[N+](=O)[O-])Nc1ccc(Cl)cc1,0,0,0,87
CCCNC(=O)c1cc(Nc2ccc(N3CCOCC3)cc2)nc2ccccc12,0,0,0,0
COc1ccc(/C=C2\SC(=Nc3cccc4ccccc34)NC2=O)c(OC)c1,0,0,0,59
CCCC(=O)NC(c1ccccc1Cl)c1ccc2cccnc2c1O (stereo unspecified),0,0,52.7,94.9
N#C/C(=C1/Nc2ccccc2S1)c1ccnc(OCc2ccc(CN3CCOCC3)cc2)n1,0,0,0,86.2
O=C(Cn1ccc(=NCc2ccccc2)cc1)c1ccc(I)cc1,0,0,0,65.9
SMILES,FBW7 activator,GPR151 ag,MITF primary,TEAD-YAP inh
Cc1c(C(=O)Nc2cc(Oc3ccccc3)cc([N+](=O)[O-])c2)sc2ncn(Cc3ccccc3Cl)c(=O)c12,0,0,0,0
O=C(CSc1c2c(nc3ccccc13)CCC2)N1CCCC1,0,0,0,0
CCOc1ccc(/C=N/NC(=O)c2ccc(F)cc2)cc1,0,0,0,0
Cc1cc(NCc2cccc(C(F)(F)F)c2)nc(Nc2ccc(N3CCOCC3)cc2)n1,0,0,0,47
Cc1ccc(C(=O)/C=C/Nc2ccc(Br)cc2F)o1,0,0,0,77
COc1cccc(OC)c1C(=O)NCCc1sc(-c2ccc(Cl)cc2)nc1C,0,0,0,0
Cc1cc(C(=O)Nc2c(C)nn(Cc3c(Cl)cccc3Cl)c2C)no1,0,0,0,32.5
O=S(=O)(c1ccccc1)N1CCC(c2nc(-c3ccc(Cl)cc3)no2)CC1,0,0,0,0
Cc1nc2nc(CC(=O)NCc3ccccc3)nn2c(C)c1Cc1cccc(Cl)c1,0,0,0,55.5
O=c1ncn(C2OC(CO)C(O)C2O)c(=O)[nH]1 (stereo unspecified),0,0,0,74.4
CN(C)c1ccc(C2N(C)c3ccccc3N2C)cc1,0,0,0,47.3

# Assay outcomes: PubChem, The Scripps Research Institute Molecular Screening Center
